This is a sample that favours compounds with a hit; in the whole collection about 1.2% have one here.
hERG WT inh: KCNH2 (human, wildtype) channel inhibition. U2OS, BacMam KCNH2, thallium flux FluxOr; stronger effect = lower value. 340,000 tested, 0.37% active. activity change, % at 1.84 µM. AID 720551;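 active = maximum activity change below -70%; inconclusive = maximum activity change between -70% and -50%; inactive = maximum activity change above -50%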
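U2OS cells transduced with wild-type KCNH2 virus are loaded with FluxOr dye for 45 min, and thallium flux is measured in kinetic reads before and after stimulation buffer. Rate constants are normalized to DMSO controls.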
KCNH2 3.1 block: KCNH2 3.1 (human) potassium channel inhibition; 340,000 tested, 0.95% active; U2OS KCNH2 3.1, thallium flux FluxOr; stronger effect = lower value; activity change, % (tested at about 1.8 µM);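 active = maximum activity change below -70%; inconclusive = maximum activity change from -70% to -50%; inactive = maximum activity change above -50%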;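 note: thallium influx rate constant from kinetic fluorescence after stimulation buffer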
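Thallium flux via FluxOr fluorescence (Red40 quencher, 45 min loading) in U2OS cells virally expressing the KCNH2 3.1 isoform (1.77 x 10^8 /mL virus, overnight at 37 C). Rate constants from 2-min kinetic reads post-stimulation, normalised to positive and negative controls.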
TRPV1 potentiator: potentiators of human vanilloid receptor 1 (TRPV1); 320,000 tested, 0.02% active; Q8NER1; TRPV1-expressing cells, Fluo-8 calcium influx, capsaicin EC20 potentiation; potentiation, % at 8.33 µM; in the data active = potentiation above about 80%; inconclusive = between about 30% and that limit
Target sequence (Q8NER1 whole entry, looked up): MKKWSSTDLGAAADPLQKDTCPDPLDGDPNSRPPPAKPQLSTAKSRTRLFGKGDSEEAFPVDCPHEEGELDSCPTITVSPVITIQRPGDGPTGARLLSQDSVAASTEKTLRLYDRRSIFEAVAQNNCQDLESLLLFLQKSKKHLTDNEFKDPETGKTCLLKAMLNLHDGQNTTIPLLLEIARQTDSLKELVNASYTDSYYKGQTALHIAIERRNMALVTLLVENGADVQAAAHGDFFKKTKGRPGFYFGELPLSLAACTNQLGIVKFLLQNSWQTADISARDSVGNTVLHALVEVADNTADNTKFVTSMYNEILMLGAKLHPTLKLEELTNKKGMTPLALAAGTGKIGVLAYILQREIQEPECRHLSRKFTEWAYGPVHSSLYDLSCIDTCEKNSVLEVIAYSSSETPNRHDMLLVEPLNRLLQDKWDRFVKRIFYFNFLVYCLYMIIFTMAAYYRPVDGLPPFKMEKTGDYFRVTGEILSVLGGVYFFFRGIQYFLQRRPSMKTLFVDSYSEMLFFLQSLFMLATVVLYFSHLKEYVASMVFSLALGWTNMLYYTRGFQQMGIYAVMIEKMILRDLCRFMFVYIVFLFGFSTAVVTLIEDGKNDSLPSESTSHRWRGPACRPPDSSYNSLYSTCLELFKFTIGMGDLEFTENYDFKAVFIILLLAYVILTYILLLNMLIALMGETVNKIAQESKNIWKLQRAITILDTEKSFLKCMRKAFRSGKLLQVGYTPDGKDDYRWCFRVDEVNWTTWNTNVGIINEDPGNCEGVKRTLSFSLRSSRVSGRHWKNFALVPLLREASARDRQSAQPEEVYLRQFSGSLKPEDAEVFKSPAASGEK
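Fluo-8 calcium influx in TRPV1-expressing cells, kinetic read (ex 480/em 520 nm). Compound added and read 3 min for agonist activity, followed by capsaicin at EC20 final and 2 min further read for enhancement.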
TRPV1 agonist: human TRPV1 agonism; AID 540275; TRPV1-expressing cells, Fluo-8 calcium influx, agonist mode; Q8NER1; activation, % at 8.33 µM; 320,000 tested, 0.19% active; in the data active = activation above about 80%; inconclusive = between about 30% and that limit
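Cells expressing TRPV1 were dye-loaded with Fluo-8 and read kinetically: 10 s baseline, 3 min after compound (agonist portion), then 2 min after EC20 capsaicin (allosteric enhancer portion). Calcium-bound dye fluorescence at 480/520 nm.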
A number is an active result; – = inactive; ? = inconclusive; · = no result given; + = active, no number.

SMILES	hERG WT inh	KCNH2 3.1 block	TRPV1 potentiator	TRPV1 agonist
CC(=O)OC1C(N2CCCCC2)c2c(ccc(/C=C/C(=O)N3CCCCC3)c2O)OC1(C)C (stereo unspecified)	–	–	–	81
CCC(=O)N(C)/C=C1\Sc2ccccc2C1=O	-102	–	?	–
COc1ccc(-c2cc(-c3nc4ccccn4c3NCc3ccccc3)ccc2OC)cc1	-99.1	-101.4	·	·
CCOc1cc(/C=C(\CC(=O)O)c2nc3ccccc3s2)ccc1OCC(=O)Nc1cccc(C(F)(F)F)c1	-258	–	·	·
Cc1ccc(S(=O)(=O)N2CCN(c3ccnc4cc(Cl)ccc34)CC2)cc1	–	-102	–	–
COc1ccccc1C(CCN(Cc1cccs1)C(C)=O)c1ccco1 (stereo unspecified)	–	-73.6	–	–
COCCCNS(=O)(=O)c1ccc2c3c(cccc13)C(=O)S2	-132	-138	–	–
CCn1nc(C)c(CN2CCC(n3nccc3NC(=O)c3ccccc3OC)CC2)c1C	–	–	–	–
CCN(CC(=O)Nc1c(F)cccc1F)C(=O)CCCN1C(=O)c2cccc3cccc(c23)C1=O	–	–	·	·
Cc1c(C(=O)NCCSCc2ccco2)cccc1[N+](=O)[O-]	–	–	–	–
O=C(NCc1ccco1)C1CCN(c2nc3ccccc3n2Cc2ccc(F)cc2)CC1	-151.6	-104.1	–	?
Cc1cc(Br)ccc1NC(=O)CN(C)C(=O)C1CCN(c2ncnc3sc(C)c(C)c23)CC1	–	–	·	·
COc1ccccc1C(=O)Nc1ccnn1C1CCN(Cc2cn(C)c3ccccc23)CC1	–	-76.8	–	–
Cc1noc(C)c1CSCC(=O)OCC(=O)Nc1ccc(OC(F)(F)F)cc1	–	–	·	·
COc1ccc(-n2c(COc3ccc(Cl)cc3)nnc2SCc2ccc(C#N)cc2)cc1	–	-79	–	–
Cc1ccc(C)c(NC(=O)C2CCCN2/C=C/C(=O)C(F)(F)F)c1 (stereo unspecified)	–	-119	–	–
COc1ccccc1C(=O)Nc1ccnn1C1CCN(CC2CC=CCC2)CC1 (stereo unspecified)	–	-80	–	–
COc1cccc(CN(C)C(=O)C2CCN(S(=O)(=O)c3ccc(C)cc3)CC2)c1OC	–	–	–	–
COc1ccc(CC(=O)Nc2ccc(F)c(F)c2F)cc1S(=O)(=O)N1CCOCC1	–	–	–	–
Cc1nn(C)c(C(=O)Nc2ccc(S(=O)(=O)NC34CC5CC(CC(C5)C3)C4)cc2)c1Br	–	–	81	–
CNC(=O)c1cc2cc(OC)ccc2n1CCN(Cc1ccccc1)Cc1ccccc1	–	-75.4	–	?
O=C(CSc1cccc[n+]1[O-])Nc1ccc([N+](=O)[O-])cc1Cl	–	–	–	–
COc1cc(OC)c(NC(=O)c2ccc3c(SCC(=O)O)c4c(nc3c2)CCCC4)cc1Cl	–	-104.5	–	–
CC(C)C(NC(=O)c1ccc(F)cc1)C(=O)NC1(C)CCS(=O)(=O)C1 (stereo unspecified)	–	–	–	–
O=C(c1cccc(C(F)(F)F)c1)C1CCCN(Cc2cccn2-c2ccccn2)C1 (stereo unspecified)	?	-109	–	–
SMILES	hERG WT inh	KCNH2 3.1 block	TRPV1 potentiator	TRPV1 agonist
CCC(C)Sc1cc(-c2nc3ccccn3c2NC2CCCCC2)ccc1OC (stereo unspecified)	–	-149.5	–	–
CNC(=O)c1cn(-c2ccc(Cl)cc2)c(=O)c2ccccc12	–	–	–	–
COc1ccc(C2=Nc3ccc(C)cc3C(c3ccccc3)N2CC(=O)NN)cc1 (stereo unspecified)	–	-189.6	–	–
CCOc1cc(N2CCOCC2)c(OCC)cc1NC(=O)CN1C(=O)NC2(CCCCC2C)C1=O (stereo unspecified)	–	–	–	–
CCCCCCN1CCN(C2CN(Cc3ccc([N+](=O)[O-])cc3)S(=O)(=O)C2)CC1 (stereo unspecified)	-96	-112	·	·
CCC(C)Sc1cc(-c2nc3ccc(C)cn3c2NCc2ccccc2)ccc1OC (stereo unspecified)	?	-101.5	·	·
CCN1C(=O)/C(=C/C=C2/Sc3ccccc3N2CCO)SC1=S	–	–	–	–
CCN1CCN(C(c2cccs2)C(C)NS(=O)(=O)c2ccccc2)CC1 (stereo unspecified)	–	–	–	–
C[C@H](CO)N1C[C@H](C)[C@@H](CN(C)Cc2ccc(-c3ccccc3)cc2)OCc2cnnn2CCCC1=O	–	–	·	·
C=C(c1ccc2nc(NC(=O)OC)[nH]c2c1)c1cccs1	–	–	·	·
O=C(NCCc1csc(-c2cccnc2)n1)c1ccc(Br)o1	-71	–	–	–
Cc1ccc2nc(CCCc3nc4ccc(C)cc4[nH]3)[nH]c2c1	–	-79	–	–
CCCCc1ncc(CN2CCC(n3nccc3NC(=O)c3ccccc3OC)CC2)[nH]1	–	-79.3	–	–
CCN1CCN(CCCNC(=O)C2CCCN(c3nc4c(C)cc(C)cc4s3)C2)CC1 (stereo unspecified)	–	–	–	–
Cc1ccc(NC(=O)c2ccc([N+](=O)[O-])s2)cc1S(=O)(=O)N1CCOCC1	–	–	·	·
CSc1oc(-c2ccccc2)nc1S(=O)(=O)c1ccc(F)cc1	–	-89.8	–	–
CCCn1ncc(CN2CCC(n3nccc3NC(=O)c3ccccc3OC)CC2)c1C	?	-94.8	–	–
COCCn1c(N)c(N(Cc2ccccc2)C(=O)c2ccc(-c3ccc(Cl)cc3)o2)c(=O)[nH]c1=O	–	–	–	–
CCOc1ccc(C(C)NC(=S)NCc2ccc(F)cc2)cc1 (stereo unspecified)	–	–	–	86
O=C(N/N=C/c1ccccn1)c1ccc(NC(=O)c2cccc([N+](=O)[O-])c2)cc1	–	-71	–	–
CCn1c(/C(C#N)=N/O)nc2ccccc21	-115	-81	?	–
O=C(CCc1cccc(Cl)c1)N1CCCC(Nc2ccccc2)C1 (stereo unspecified)	–	–	–	84
S=c1nc(Cc2ccc(Cl)cc2)[nH]c2ccccc12	-150.2	–	–	–
S=c1nc(COc2ccccc2)[nH]c2ccccc12	-90.7	–	–	–
CCOc1ccc(CN2CCN(Cc3cccc4nonc34)CC2CCO)cc1 (stereo unspecified)	-76.7	-115.7	–	–
SMILES	hERG WT inh	KCNH2 3.1 block	TRPV1 potentiator	TRPV1 agonist
Cc1ccc(NC2CCCN(C(=O)CCC(=O)c3ccccc3)C2)cc1C (stereo unspecified)	–	–	–	92
O=C(CCN=C1NS(=O)(=O)c2ccccc21)OCC(=O)c1ccccc1Cl	–	–	–	–
COCCNS(=O)(=O)c1ccc2c3c(cccc13)C(=O)N2C	–	–	–	–
Cc1cc(C)nc(N2CCC(C(=O)Nc3ccc4c(c3)OCO4)CC2)n1	–	–	–	–
CCOC(=O)COc1ccc2c(C)cc(=O)oc2c1C(=O)c1ccccc1	–	–	–	–
O=C(N/N=C/c1ccccn1)c1ccc(N/N=C/c2ccccn2)cc1	–	–	–	–
O=c1[nH]c(COc2ccccc2)nc2ccccc12	–	–	?	–
FC(F)Oc1ccc(NC(=S)NCCc2ccccn2)cc1	–	–	–	–
O=C(CCS(=O)(=O)c1ccc(Br)cc1)Nc1ccc(Br)cc1F	–	–	–	–
